We go through 66 molecules from PubChem BioAssay AID504840 (Johns Hopkins Ion Channel Center, 2011).

The campaign covered roughly 1,500 compounds. About 890 (59%) were called active.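 How the source made its calls: active means inhibition of the choline-evoked signal at any tested dose together with a fitted dose-response curve; inactive means no inhibition at any dose or no curve.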 So high a share suggests a set chosen from earlier hits. Only a sample is shown. Results with a measured potency or affinity are listed apart.

The target of this experiment is High affinity choline transporter 1 (Homo sapiens) (UniProt Q9GZV3). Put plainly: CHT inhibitors, dose response, cell-based, 5-point CRC, membrane potential dye (AID 504840). The following applies: HEK293-CHT, choline-induced depolarization, CHT with LV-to-AA double alanine mutation; series mostly up to 37 µM.
High affinity choline transporter 1 (Homo sapiens), sequence (Q9GZV3 whole entry, looked up): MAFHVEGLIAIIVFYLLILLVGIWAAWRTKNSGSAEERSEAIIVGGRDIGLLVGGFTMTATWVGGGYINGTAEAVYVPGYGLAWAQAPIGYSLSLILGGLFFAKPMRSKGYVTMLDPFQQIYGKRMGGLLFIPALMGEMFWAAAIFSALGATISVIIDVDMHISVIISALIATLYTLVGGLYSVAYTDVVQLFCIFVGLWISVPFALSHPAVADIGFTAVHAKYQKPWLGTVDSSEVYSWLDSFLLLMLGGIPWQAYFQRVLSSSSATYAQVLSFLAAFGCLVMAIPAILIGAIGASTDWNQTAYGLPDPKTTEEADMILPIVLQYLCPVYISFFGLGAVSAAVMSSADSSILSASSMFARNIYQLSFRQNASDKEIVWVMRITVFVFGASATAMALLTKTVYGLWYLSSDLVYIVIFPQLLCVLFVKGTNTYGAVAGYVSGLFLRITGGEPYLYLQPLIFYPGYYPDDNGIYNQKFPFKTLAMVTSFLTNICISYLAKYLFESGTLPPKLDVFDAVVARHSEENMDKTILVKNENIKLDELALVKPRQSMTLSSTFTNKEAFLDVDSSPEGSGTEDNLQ
With `C/C(=N\NC(=O)c1ccccc1O)C1C(=O)c2ccccc2C1=O`, the result was inactive.
Then `COC(=O)C1CN(C(=O)C(C)Oc2ccccc2Cl)c2ccccc2O1` (stereo unspecified), with “inactive”; and `CC(NC(=O)Cn1nc(-c2ccccc2)c2ccccc2c1=O)c1ccccc1` (stereo unspecified), with “inactive”.
Then `O=c1c2cc(Br)ccc2nc(-c2cccc(C(F)(F)F)c2)n1O`, with “inactive”; and `CCn1c(SCC(=O)N=Nc2c(O)[nH]c3ccccc23)nc2ccccc21`, with “inactive”.
Regarding `OC(CNCC#Cc1ccccc1)c1ccccc1` (stereo unspecified), the result was inactive.
Next, `O=C(C1CCCN(c2ncnc3c2nc2n3CCCCC2)C1)N1CCN(c2cccc(Cl)c2)CC1` (stereo unspecified): “inactive”; `COc1ccc(Cl)cc1NC(=O)C1CCCN(c2ncnc3c2nc2n3CCCCC2)C1` (stereo unspecified): “inactive”.
Then `O=C(Nc1cc(F)ccc1F)C1CCCN(c2ncnc3c2nc2n3CCCCC2)C1` (stereo unspecified), with “inactive”.
Next, `Cc1ccc(N2CCN(C(=O)C3CCCN(c4ncnc5c4nc4n5CCCCC4)C3)CC2)c(C)c1` (stereo unspecified): “inactive”.
Take `O=C(c1cccs1)C1C(c2ccc(Br)cc2)NC(=S)NC1(O)C(F)(F)F` (stereo unspecified): the outcome was inactive.
Then `COc1ccc(Cl)c2sc(N(CCN(C)C)C(=O)c3ccc4c(c3)OCCO4)nc12`, with “inactive”; and `Cc1[nH]n(-c2ccccc2)c(=O)c1N=Nc1c(O)cc(S(=O)(=O)N(C)C)c2ccccc12`, with “inactive”; and `COc1cccc(N2CCN(c3ncnc4c3[nH]c3ccc(F)cc34)CC2C)c1` (stereo unspecified), with “inactive”.
Regarding `COCCNc1c2c(nc3c(-c4ccccc4)c(C)nn13)CCCC2`, the molecule was classed as inactive.
For `CN1CCN(Cc2ccc(Sc3ccc(Cl)cc3)c([N+](=O)[O-])c2)CC1`, the outcome was inactive.
`CCOC(=O)N1CCN(C(=O)CCCn2c(=S)[nH]c3ccc(Br)cc3c2=O)CC1`: the molecule was called inactive.
Then `CC1=NN(C(=O)c2ccc(Br)cc2)C(O)(C(F)(F)OC(F)(F)F)C1` (stereo unspecified), with “inactive”; and `O=C(Nc1ccccc1O)c1ccccc1O`, with “inactive”.
Then `CCc1nc(NCc2ccccn2)c2oc3ccccc3c2n1`, with “inactive”.
Then `O=C1c2ccccc2C(=O)c2c(Nc3ccc(CCO)cc3)ccc(O)c21`, with “inactive”; and `COc1cc(C(CCN2CCCC(C)C2)c2c(OC)cc(OC)c3c(-c4ccccc4)cc(=O)oc23)cc(OC)c1OC` (stereo unspecified), with “inactive”.
Regarding `O=C(CCCSc1nc2ccccc2[nH]1)N1CCN(c2ccccc2)CC1`, the outcome was inactive.
On to `Cc1cc(C)nc(SCc2cc(=O)c(OC(=O)c3ccc(S(=O)(=O)N4CCCC4)cc3)co2)n1`, for which the molecule was classed as inactive.
Then `CN1CCN(c2ccc(S(=O)(=O)N3CCCCC3)cc2NC(=O)CSCc2ccccc2)CC1`, with “inactive”; and `CC(C)[C@H](NC(=O)c1ccccc1)C(=O)OCC(=O)c1ccc2c(c1)NC(=O)CO2`, with “inactive”; and `O=C(CCl)N(c1ccc(Cl)cc1)c1c[nH]c2ccccc12`, with “inactive”.
As to `O=C(Nc1cc([N+](=O)[O-])ccc1O)c1cccc([N+](=O)[O-])c1`, the result was inactive.
Turning to `Oc1ccc(-c2nc(-c3ccc(O)c(O)c3)cs2)cc1`, the result was inactive.
Regarding `Cc1cccc2sc(N(CCCN(C)C)C(=O)c3ccc(Cl)s3)nc12`, the molecule was classed as inactive.
Next, `Cc1oc(C(=O)O)cc1COc1ccc2c3c(c(=O)oc2c1C)CCC3`: “inactive”; `O=[N+]([O-])c1ccc(O)c(/C=N/NC2=NS(=O)(=O)c3ccccc32)c1`: “inactive”; `c1cc(Nc2ncnc3sccc23)cc(-c2nnc3n2CCCCC3)c1`: “inactive”.
Next, `O=c1c2cc(NC(=S)NC3CCCCC3)ccc2nc2n1CCCCC2`: “inactive”.
For the molecule `CCCn1c(=O)c2c(nc3n2CCCN3CCc2ccc(OC)c(OC)c2)n(C)c1=O`, the result was inactive.
Then `O=C(NNc1ccc(C(F)(F)F)cc1[N+](=O)[O-])c1ccc(NS(=O)(=O)c2ccc(F)cc2)cc1`, with “inactive”; and `O=C(NNc1nc(-c2ccccc2)cs1)c1ccc(F)cc1`, with “inactive”.
Next, `O=C(NCc1nc(-c2ccccc2)cs1)c1ccccc1`: “inactive”; `C=CCNC(=O)c1onc(CSc2ccc(C(C)C)cc2)c1C(=O)O`: “inactive”.
Then `CC(=O)C(Sc1nn(C)c(=S)s1)C(=O)Nc1ccccc1` (stereo unspecified), with “inactive”.
As for `CN1CCN(CCOCCOc2ccc(Br)cc2Cl)CC1`, the molecule was called inactive.
As to `CCOc1cc(/C=C2\N=C(SC)SC2=O)cc([N+](=O)[O-])c1OC(C)=O`, the molecule was called inactive.
Consider `COC(=O)C(C)Sc1nc2c(c(=O)[nH]c(=O)n2C)n1CCC(C)C` (stereo unspecified), for which the molecule was classed as inactive.
Then `O=S(=O)(Nc1nc(-c2ccccc2)cs1)c1cccc(C(F)(F)F)c1`, with “inactive”.
As for `O=C(Nc1nc(-c2ccccc2)cs1)c1ccc(=O)[nH]c1`, the result was inactive.
As to `N#Cc1ccc(C2=NC(C(F)(F)F)(C(F)(F)F)c3c(n(Cc4ccco4)c(=O)[nH]c3=O)N2)cc1`, the result was inactive.
As for `O=C(Nc1ccc(S(=O)(=O)NC2=NCCCCC2)cc1)C1COc2ccccc2O1` (stereo unspecified), the outcome was inactive.
Take `O=C(CC1C(=O)NCCN1C(=O)Nc1ccccc1)Nc1cc(Cl)cc(Cl)c1` (stereo unspecified): the call was inactive.
Then `CCCCc1cc(=O)oc2cc(O)cc(O)c12`, with “inactive”; and `CN1CCN(CC(=O)Nc2nc(-c3c[nH]c4ccccc34)cs2)CC1`, with “inactive”.
Then `Nc1cc(N2CCCCCC2)c2nonc2c1[N+](=O)[O-]`, with “inactive”; and `O=C(NNc1ccc([N+](=O)[O-])cc1[N+](=O)[O-])c1ccco1`, with “inactive”; and `COc1ccc2c(c1)c(C(O)CN1CCC(Cc3ccccc3)CC1)c(C)n2C` (stereo unspecified), with “inactive”.
Then `CC1(C)c2cc(Cl)ccc2-n2c1cc(O)c(-c1ccccc1)c2=O`, with “inactive”; and `CCOC(=O)c1c(CCl)nc2ccccc2c1C`, with “inactive”.
Regarding `CCCCCn1c(CCNC(=O)CCC)nc2ccccc21`, the molecule was classed as inactive.
With `Cc1occc1C(=O)NNC(=S)NC(=O)COc1ccc(Cl)cc1Cl`, the call was inactive.
Then `Cc1occc1C(=O)NNS(=O)(=O)c1ccc([N+](=O)[O-])cc1`, with “inactive”; and `O=C(O)c1ccccc1-c1ccccc1C(=O)Nc1ccc(-c2nc3cc(Cl)ccc3o2)cc1`, with “inactive”; and `Cc1cccc(N2CCN(C(=O)C3CCN(c4ncnc5c4nc4n5CCCCC4)CC3)CC2C)c1` (stereo unspecified), with “inactive”.
Take `CCn1c(SCC(=O)c2ccccc2)nnc1-c1cccs1`: the outcome was inactive.
Consider `CCC(Sc1nnc(-c2ccc(C)c(Cl)c2)n1CC)C(=O)Nc1nccs1` (stereo unspecified), for which the molecule was called inactive.
Take `Cc1c(O)ccc(/C(Cc2ccc3ccccc3n2)=N\N)c1O`: the molecule was classed as inactive.
Consider `C=CCNc1nc(SCC=C)nc2ccsc12`, for which the call was inactive.
Next, `N#C/C(=C(/O)CCl)c1nc(-c2ccccc2)cs1`: “inactive”; `O=C(c1cccc(Oc2ccc([N+](=O)[O-])cc2Cl)c1)N1CCCCC1`: “inactive”.
